Five molecules from PubChem BioAssay can be followed below.

A short description of assay [1]: compounds binding Alexa647 anti-His antibody – biochemical, small-molecule microarray, 635 nm fluorescence, artefact control for SMM control protein annotation, primary screen (AID 1128).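 Note: score merges feature fluorescence with signal-to-noise for each printed compound spot.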 The settings on record: higher = more signal.
The test system of assay [2] is Human papillomavirus type 1a E7 protein (residues 1-88). The assay is described as follows: HPV1a E7 small-molecule binders, primary screen, biochemical, small-molecule microarray, residues 1-88, 635 nm (AID 1129). To be noted: small-molecule microarray binding, fluorescence 635 nm; higher = more signal.
Assay [3] concerns the target Focal adhesion kinase 1 (Homo sapiens) (UniProt Q05397). The assay is described as follows: PTK2 protein binding on printed compound slides – biochemical, small-molecule microarray, 635/667 nm fluorescence, BSA, DTT, primary screen (AID 1130).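 Note: composite of spot emission at 667 nm and signal to noise over triplicate slides.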 The settings on record: 635 nm fluorescence, higher = more signal.
Assay [4] deals with Fibrinogen (Alexa647-labelled). The assay is described as follows: Alexa647-fibrinogen binding to printed small molecules – biochemical, small-molecule microarray, 635/667 nm fluorescence, artefact control for SMM control-protein annotation, profiling panel (AID 1131).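 Note: z-score merges 667 nm fluorescence with per-spot signal-to-noise over triplicate slides.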 The settings on record: fibrinogen-A647 binding fluorescence, higher = more signal.
Assay [5] addresses Follistatin (Homo sapiens) (UniProt P19883). The assay is described as follows: FST protein binding to printed compounds – biochemical, small-molecule microarray, 635/667 nm fluorescence, primary screen (AID 1132). The settings on record: 635 nm fluorescence, higher = more signal.
In assay [6] the target is Fibroblast growth factor 2 (Homo sapiens) (UniProt P09038). Briefly: basic fibroblast growth factor binding to printed compounds – biochemical, small-molecule microarray, 635/667 nm fluorescence, primary screen (AID 1133). The settings on record: FGF2, fluorescence 635/667, higher = more signal.
A short description of assay [7]: JC-1 mitochondrial potential readout, lung cancer cells – cell-based, A549, JC-1 fluorescence, basal, 24 h, 100 nL, profiling panel (AID 1138).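 Note: A549 lung adenocarcinoma cells under basal conditions with no added stimulus; test concentration not given here.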 To be noted: higher = more signal.
The next assay has as its system Lefty1. The assay is described as follows: Lefty1 protein binding to printed compounds – biochemical, small-molecule microarray, 635/667 nm fluorescence, primary screen (AID 1139). To be noted: fluorescence 635/667, higher = more signal.
Assay [8] has as its system wheat germ agglutinin (Triticum aestivum), Alexa647-labelled. The assay is described as follows: Alexa647-WGA lectin binding to printed small molecules – biochemical, small-molecule microarray, 635/667 nm fluorescence, artefact control for SMM control-protein annotation, profiling panel (AID 1140).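 Note: score merges 667 nm feature emission with signal to noise over triplicate slides.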 The settings on record: WGA-A647 binding, 635 nm fluorescence, higher = more signal.

The target of assay [9] is Luciferin 4-monooxygenase (Photinus pyralis) (UniProt P08659). Briefly: inhibition of purified Photinus pyralis luciferase – biochemical, luminescence, purified enzyme, 2006 set, primary screen (AID 1141).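 Note: cell-free assay with purified firefly luciferase at 100 ng per well in PBS; test concentration not given here.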 The settings on record: purified firefly luciferase, SteadyGlo luminescence, 30 min; higher = more signal, called active from +8 up or from −8 down.
Assay [10] relates to Wnt5a (protein binding on small-molecule microarray). The assay is described as follows: small molecules binding Wnt5a protein – biophysical, small-molecule microarray, 635/667 nm fluorescence, primary screen (AID 1142).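 Note: fluorescence read at 667 nm with signal to noise per printed feature.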 To be noted: 635 nm fluorescence, higher = more signal.
Assay [11] is described as follows: ATP-based viability of Huh7 replicon cells – cell-based, CellTiter-Glo luminescence, basal, 48 h, cytotoxicity control for HCV replication inhibitor project, primary screen (AID 1143).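 Note: Huh7 hepatoma cells carrying a hepatitis C replication reporter with no stimulus; test concentration not given here.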 To be noted: higher = more signal, called active from +8 up or from −8 down. On the technique in general: A replicon is a self-replicating genome or part of one, used to study replication in cells.

The nature of assay [12]: Pseudomonas biofilm growth suppression – PAO1 strain, BacTiter-Glo luminescence, LB-PBS, primary screen (AID 1144). The settings on record: P. aeruginosa PAO1 biofilm, 12 h, higher = more signal.
The nature of assay [13]: basal CRE-LacZ reporter activity in PC12 – cell-based, unstimulated, primary screen (AID 1145). The settings on record: no forskolin, luminescence, 4.5 h, higher = more signal, called active from +8 up or from −8 down.
Assay [14] can be described thus: forskolin-driven CRE-LacZ activity in PC12 – cell-based, CRE-LacZ reporter, forskolin-stimulated, primary screen (AID 1146).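 Note: PC12 cells with 6xCRE LacZ reporter stimulated by forskolin 10 µM; beta-galactosidase reporter signal reflecting CREB driven transcription.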 The settings on record: luminescence, 4.5 h, higher = more signal, called active from +8 up or from −8 down.
For assay [15], the target named is Streptavidin (Streptomyces avidinii) (UniProt P22629). Briefly: compounds binding control protein streptavidin – biophysical, small-molecule microarray, 635/667 nm fluorescence, artefact control for SMM compound annotation, primary screen (AID 1147).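 Note: signal reflects streptavidin binding to arrayed compounds as a control protein.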 The settings on record: higher = more signal.
The nature of assay [16]: probe aInhba binding on compound microarray – biochemical, small-molecule microarray, 635/667 nm fluorescence, primary screen (AID 1148).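 Note: score merges 667nm spot fluorescence with signal-to-noise for antibody binding to printed compounds.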 To be noted: higher = more signal.
The target of assay [17] is Torsin-1A (Homo sapiens) (UniProt O14656). Briefly: TOR1A wild-type binding on microarray – cell lysate, small-molecule microarray, lysate, 635/667 nm, primary screen (AID 1149). The settings on record: COS7 hTOR1A-WT lysate, 635 nm fluorescence, higher = more signal.
Assay [18] has the same target. Briefly: torsin A mutant lysate binding on microarrays – cell lysate, small-molecule microarray, COS7 lysate, 635/667 nm fluorescence, primary screen (AID 1150).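 Note: score pools 667 nm emission and signal to noise measuring lysate protein binding.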 To be noted: COS7 hTOR1A mutant lysate, 635 nm fluorescence, higher = more signal.
For assay [19], the system named is Sonic hedgehog protein (Shh). The assay is described as follows: Sonic hedgehog microarray binding compounds – biochemical, small-molecule microarray, 635/667 nm fluorescence, primary screen (AID 1151).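 Note: Shh protein binding to compounds spotted on small-molecule microarray slides; score combines spot fluorescence intensity with signal-to-noise across triplicate slides.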 To be noted: 635 nm fluorescence, higher = more signal.

Molecules are shown by their SMILES. Active and inactive are the calls of the source. Unless noted, the rule behind the calls is not given here.

Luciferin 4-monooxygenase (Photinus pyralis), sequence (P08659 whole entry, looked up): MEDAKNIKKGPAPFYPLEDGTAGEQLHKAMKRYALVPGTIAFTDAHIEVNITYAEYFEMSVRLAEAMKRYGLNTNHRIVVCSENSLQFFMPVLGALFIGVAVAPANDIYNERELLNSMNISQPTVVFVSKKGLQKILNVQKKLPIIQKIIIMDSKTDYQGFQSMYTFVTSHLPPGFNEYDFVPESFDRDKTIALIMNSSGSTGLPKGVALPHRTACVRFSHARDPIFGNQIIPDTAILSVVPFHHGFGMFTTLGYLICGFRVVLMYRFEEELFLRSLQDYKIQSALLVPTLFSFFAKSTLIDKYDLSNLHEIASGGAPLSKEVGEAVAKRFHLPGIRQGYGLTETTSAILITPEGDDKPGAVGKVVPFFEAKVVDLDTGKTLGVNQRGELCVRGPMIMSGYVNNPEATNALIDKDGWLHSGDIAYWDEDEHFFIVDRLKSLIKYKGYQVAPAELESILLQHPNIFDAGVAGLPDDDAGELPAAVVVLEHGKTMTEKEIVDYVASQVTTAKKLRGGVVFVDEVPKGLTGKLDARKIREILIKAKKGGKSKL
Follistatin (Homo sapiens), sequence (P19883 whole entry, looked up): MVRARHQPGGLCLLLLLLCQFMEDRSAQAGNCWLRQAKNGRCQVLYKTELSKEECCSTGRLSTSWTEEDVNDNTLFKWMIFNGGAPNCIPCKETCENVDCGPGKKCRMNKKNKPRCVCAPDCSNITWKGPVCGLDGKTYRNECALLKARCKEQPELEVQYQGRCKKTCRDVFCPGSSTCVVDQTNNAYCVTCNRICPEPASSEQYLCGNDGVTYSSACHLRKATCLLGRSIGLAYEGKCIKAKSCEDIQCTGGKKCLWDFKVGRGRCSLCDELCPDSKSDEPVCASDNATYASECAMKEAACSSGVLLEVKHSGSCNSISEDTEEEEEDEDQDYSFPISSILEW
Focal adhesion kinase 1 (Homo sapiens), sequence (Q05397 whole entry, looked up): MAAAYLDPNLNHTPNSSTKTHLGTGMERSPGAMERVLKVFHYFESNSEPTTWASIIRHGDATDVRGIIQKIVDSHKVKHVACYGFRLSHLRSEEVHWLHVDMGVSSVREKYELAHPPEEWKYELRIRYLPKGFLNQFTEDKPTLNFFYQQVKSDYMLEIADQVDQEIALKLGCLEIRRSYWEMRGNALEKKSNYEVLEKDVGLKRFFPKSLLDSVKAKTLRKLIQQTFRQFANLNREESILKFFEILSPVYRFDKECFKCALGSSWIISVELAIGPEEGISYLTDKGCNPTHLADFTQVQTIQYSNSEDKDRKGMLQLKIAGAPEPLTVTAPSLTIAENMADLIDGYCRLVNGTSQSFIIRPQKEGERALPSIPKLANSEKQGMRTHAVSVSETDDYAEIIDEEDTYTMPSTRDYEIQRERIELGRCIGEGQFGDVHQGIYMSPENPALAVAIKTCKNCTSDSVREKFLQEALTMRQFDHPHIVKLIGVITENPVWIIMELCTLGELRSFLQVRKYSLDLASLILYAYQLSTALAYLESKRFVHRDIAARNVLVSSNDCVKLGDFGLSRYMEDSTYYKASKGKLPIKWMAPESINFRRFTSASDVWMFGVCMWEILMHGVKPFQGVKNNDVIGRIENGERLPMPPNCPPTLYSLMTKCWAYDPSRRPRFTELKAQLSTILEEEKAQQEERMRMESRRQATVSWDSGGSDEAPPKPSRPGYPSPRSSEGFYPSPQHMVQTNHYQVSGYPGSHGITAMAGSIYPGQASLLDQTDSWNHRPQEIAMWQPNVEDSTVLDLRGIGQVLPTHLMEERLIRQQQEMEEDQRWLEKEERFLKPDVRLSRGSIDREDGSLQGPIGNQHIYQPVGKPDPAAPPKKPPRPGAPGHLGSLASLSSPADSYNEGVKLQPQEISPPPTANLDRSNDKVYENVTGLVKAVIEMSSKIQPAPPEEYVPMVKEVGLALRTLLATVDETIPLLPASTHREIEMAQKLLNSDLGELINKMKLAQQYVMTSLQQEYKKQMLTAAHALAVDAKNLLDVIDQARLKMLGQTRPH
Fibroblast growth factor 2 (Homo sapiens), sequence (P09038 whole entry, looked up): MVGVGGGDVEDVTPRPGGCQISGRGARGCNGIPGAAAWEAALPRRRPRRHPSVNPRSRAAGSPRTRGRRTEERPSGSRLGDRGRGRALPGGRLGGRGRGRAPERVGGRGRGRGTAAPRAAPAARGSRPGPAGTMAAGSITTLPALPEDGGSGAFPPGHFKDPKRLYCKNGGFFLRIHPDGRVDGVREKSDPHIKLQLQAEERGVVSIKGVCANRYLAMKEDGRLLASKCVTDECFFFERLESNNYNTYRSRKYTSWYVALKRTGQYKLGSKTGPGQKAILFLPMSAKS
Torsin-1A (Homo sapiens), sequence (O14656 whole entry, looked up): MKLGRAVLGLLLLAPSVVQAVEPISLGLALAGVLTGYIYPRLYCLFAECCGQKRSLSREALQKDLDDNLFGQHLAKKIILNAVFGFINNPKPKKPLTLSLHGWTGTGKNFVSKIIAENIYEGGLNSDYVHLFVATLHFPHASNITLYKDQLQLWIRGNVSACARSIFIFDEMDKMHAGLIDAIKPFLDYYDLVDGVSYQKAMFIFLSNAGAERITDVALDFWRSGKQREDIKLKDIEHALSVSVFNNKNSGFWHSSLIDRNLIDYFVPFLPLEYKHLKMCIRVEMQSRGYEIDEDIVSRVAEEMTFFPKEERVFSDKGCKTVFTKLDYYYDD
Streptavidin (Streptomyces avidinii), sequence (P22629 whole entry, looked up): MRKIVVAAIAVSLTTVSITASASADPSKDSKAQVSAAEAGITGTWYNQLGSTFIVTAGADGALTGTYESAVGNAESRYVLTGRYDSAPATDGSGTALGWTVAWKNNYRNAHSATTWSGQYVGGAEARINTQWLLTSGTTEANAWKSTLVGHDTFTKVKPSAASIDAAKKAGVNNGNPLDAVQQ

For the molecule `CCCCNC(=O)c1ccc(C#C[Si](C)(C)C)c(OC(C)=O)c1`, the composite z-score in [1] worked out at 0.312; in assay [2], 0.689; in assay [3], 0.193; in assay [4], 0.0903; in assay [5] it was 0.389; in [6] it was 0.326. Also, the composite z-score in the assay with Lefty1 was 0.479; in assay [8] it was -0.0014; in assay [10], -0.0504; in assay [15] it was 0.184; in [16] it was -0.12; with Torsin-1A (Homo sapiens) [17], 0.18. Moreover, the composite z-score in the assay with Torsin-1A (Homo sapiens) [18] was determined as 1.1; in assay [19], 0.985. The z-score in assay [7] was -1.35; in assay [9] it was 0.229 (inactive); in assay [11], -0.155 (inactive); in assay [12], 0.305 (inactive); in [13], -0.773 (inactive); in assay [14] it was 0.0361 (inactive).

Turning to `N[C@@H](Cc1ccccc1)Cn1cc(C2(O)CCCCC2)nn1`, the composite z-score is 0.124 in assay [1]; 0.062 in [2]; 0.0655 in assay [3]; 0.556 in [4]; 0.0725 in [5]; -0.445 in assay [6]. The composite z-score in the assay with Lefty1 was 0.333; in assay [8], 0.128; in assay [10], -0.0937; in [15], 0.984; in assay [16], -0.0494; with Torsin-1A (Homo sapiens) [17], 0.0636. The results for the composite z-score (with Torsin-1A (Homo sapiens) [18]; in assay [19]) were -0.0257 and -0.219, respectively. For the same molecule, the z-score in assay [7] was 0.375; in assay [9], -0.377 (inactive); in assay [11], 0.08 (inactive); in assay [12], 0.683 (inactive); in assay [13], -0.244 (inactive); in [14] it was 0.766 (inactive).

With `CCOC(=O)C1=C[C@@H](C(C)(C)C)N(S(=O)(=O)c2ccc(C)cc2)[C@H]1c1ccccc1Cl`, the composite z-score in assay [1] came to 1.31; in [2], 1.2; in [3] it was 0.393; in assay [4] it was 0.776; in assay [5] it was 0.953; in assay [6], 0.119. Further, the composite z-score in the assay on Lefty1 amounted to 0.386; in assay [8], 1.18; in assay [10], 0.548; in [15], 1.11; in assay [16] it was 0.029; with Torsin-1A (Homo sapiens) [17], 0.296. Further, the composite z-score in the assay with Torsin-1A (Homo sapiens) [18] was 0.315; in assay [19] it was 0.577. Moreover, the z-score in [7] was 3.94; in assay [9] it was 0.927 (inactive); in [11] it was -3.79 (inactive); in assay [12], 1.6 (inactive); in [13], 0.986 (inactive); in assay [14] it was 1.53 (inactive).

Take `CCCCC(=C=CC[C@H](O)c1ccc(OCCO)cc1)C[C@H](O)c1ccccn1`: the composite z-score in [1] is 1.67; in assay [2] it was 1.13; in assay [3], 0.26; in assay [4], 0.963; in assay [5], 1.27; in [6] it was 1.54. Besides, the composite z-score in the assay on Lefty1 is 0.885; in assay [8], 0.266; in assay [10], 0.259; in [15], -0.319; in assay [16] it was 0.0398; with Torsin-1A (Homo sapiens) [17] it was 0.215. Besides, the composite z-score with Torsin-1A (Homo sapiens) [18] is 1.58; in assay [19], 1.17. The z-score in assay [7] is 1.27; in assay [9] it was -2.27 (inactive); in assay [11], -0.671 (inactive); in assay [12], 0.229 (inactive); in assay [13], 5.13 (inactive); in [14], -0.533 (inactive).

For `COC(=O)C1(CC(C)C)C=C2C(=C(C(C)C)C(=O)C2C)CN1` (stereo not given), the composite z-score in assay [1] was 0.928; in assay [2], -1.05; in assay [3], 0.208; in [4] it was -0.653; in [5], -1.04; in assay [6], -0.688. Besides, the composite z-score in the assay with Lefty1 was -0.746; in assay [8] it was 0.323; in assay [10], -0.187; in assay [15] it was -0.469; in [16], -0.0791; with Torsin-1A (Homo sapiens) [17], -0.742. The composite z-score in the assay with Torsin-1A (Homo sapiens) [18] is -0.15; in assay [19] it was -0.702. The z-score in assay [7] was 0.44; in assay [9], 1.66 (inactive); in assay [11] it was 0.254 (inactive); in assay [12], 0.825 (inactive); in assay [13] it was 1.34 (inactive); in assay [14] it was -0.872 (inactive).
